A selection: hits, their analogues and other compounds. The true share with any hit is near 1.3%.
LmPK inhibitor – blocks Leishmania mexicana pyruvate kinase activity; Q27686; purified LmPK, Kinase-Glo ATP luminescence, 1 h; Potency, µM (highest dose often 57.5 µM), without a hit: at the top dose activity change, negative = inhibition, hits mostly inhibitors; hit rate 0.37% among 290,000; further: potency means the concentration at half of the fitted maximal effect; on the % scale 0 is the no-effect control and ±100 the full control effect
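0.1 nM LmPK, 0.5 mM PEP, 0.1 mM ADP; 50 mM imidazole pH 7.2, 7 mM MgCl2, 50 mM KCl; 1 h RT. Kinase-Glo luminescence readout, normalized to no-enzyme (full inhibition) and uninhibited wells.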
AmpC no deterg – inhibitors of E. coli AmpC beta-lactamase without detergent | P00811 | AmpC nitrocefin hydrolysis, absorbance 480 nm, 0.0001% Triton | Potency, µM (series often up to 57.1 µM), inactives show at the highest dose activity change, negative = inhibition, hits mostly inhibitors | hit rate 0.52% among 330,000 | AID 485341;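 further: potency means the concentration at half of the fitted maximal effect; plate controls were no compound for no effect and no enzyme for full effect; nearly all actives have a fitted effect of over 20% in size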
Target sequence (P00811 whole entry, looked up): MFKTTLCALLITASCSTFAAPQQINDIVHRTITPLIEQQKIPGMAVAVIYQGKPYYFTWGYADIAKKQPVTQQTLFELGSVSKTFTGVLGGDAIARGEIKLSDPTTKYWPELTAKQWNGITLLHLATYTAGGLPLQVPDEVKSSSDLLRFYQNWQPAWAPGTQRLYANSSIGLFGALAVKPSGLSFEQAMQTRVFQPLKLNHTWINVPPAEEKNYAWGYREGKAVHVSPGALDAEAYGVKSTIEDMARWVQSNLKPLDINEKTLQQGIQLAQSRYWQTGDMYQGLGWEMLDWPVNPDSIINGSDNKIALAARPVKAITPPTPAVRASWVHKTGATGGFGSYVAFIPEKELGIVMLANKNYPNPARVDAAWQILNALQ
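AmpC (5.3 nM in the dispensed reagent) in 20 mM phosphate pH 7.0 with 0.01% (detergent screen) or 0.0001% Triton X-100 was preincubated with compounds for 15 min at room temperature. Nitrocefin was then added from an 800 uM solution, and hydrolysis was followed at 480 nm.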
AMA1-RON2 inh – AMA1-RON2 (P. falciparum) interaction inhibition; AlphaScreen AMA1-biotinylated RON2 peptide binding; Potency, µM (top dose mostly 58.2 µM), inactives show at the top dose activity change, negative = inhibition, most hits filed as inhibitors; hit rate 0.2% among 360,000; AID 720542;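 further: potency means the concentration at half of the fitted maximal effect; 0% = vehicle wells and -100% = peptide control; nearly all actives have a fitted effect of over 45% in size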
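AMA1 (3D7) with his tag at 25 nM final met compounds first, then biotinylated RON2 peptide at 25 nM; detection used donor plus acceptor beads, 10 µg/mL apiece, read by AlphaScreen after 30 min at room temperature.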
FBPA Giardia inh – inhibitors of Giardia lamblia fructose-1,6-bisphosphate aldolase; hit rate 0.71% among 290,000; Potency, µM (highest dose often 59.6 µM), for the others: top-dose activity, negative = inhibition, hits mostly inhibitors; purified Giardia FBPA; A8B2U2; AID 2451; further: potency means the concentration at half of the fitted maximal effect; on the % scale 0 is the no-effect control and ±100 the full control effect; nearly all actives have a fitted effect of over 55% in size
Target sequence (A8B2U2 whole entry, looked up): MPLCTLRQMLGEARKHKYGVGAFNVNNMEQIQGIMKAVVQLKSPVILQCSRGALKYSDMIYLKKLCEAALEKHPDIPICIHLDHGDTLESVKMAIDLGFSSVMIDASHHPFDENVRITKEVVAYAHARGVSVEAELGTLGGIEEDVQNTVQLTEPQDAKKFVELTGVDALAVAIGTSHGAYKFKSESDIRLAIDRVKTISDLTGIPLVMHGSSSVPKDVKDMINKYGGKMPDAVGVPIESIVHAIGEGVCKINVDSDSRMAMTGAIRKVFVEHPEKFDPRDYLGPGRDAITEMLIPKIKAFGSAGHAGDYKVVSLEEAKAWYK
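Giardia FBPA (40 nM reagent) was preincubated 10 min at RT with compound (up to 57.5 uM final), then substrate plus GAPDH/TPI/NAD/arsenate coupling system with diaphorase/resazurin was added; resorufin fluorescence (525/598 nm) was read after 20 min.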
AmpC inh detg – inhibitors of E. coli AmpC beta-lactamase with detergent | hit rate 0.041% among 370,000 | AmpC hydrolysis of nitrocefin, absorbance 480 nm, 0.01% Triton | Potency, µM (series often up to 114 µM), without a hit: at the top dose activity change, negative = inhibition, most hits filed as inhibitors | AID 485294 | P00811;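 further: potency means the concentration at half of the fitted maximal effect; 0% = no-compound wells and -100% = no-enzyme wells; nearly all actives have a fitted effect of over 25% in size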
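20 mM phosphate pH 7.0 + 0.01% (detergent screen) or 0.0001% Triton X-100; 5.3 nM AmpC reagent; cpd preinc 15 min RT; nitrocefin (800 uM stock) to start; A480 q20 s × 4 min; Activity was normalised to no-enzyme and no-compound control wells.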
LmPK confirm – Inhibits Leishmania mexicana pyruvate kinase, confirmation | shares compounds with LmPK inhibitor | purified LmPK, Kinase-Glo ATP luminescence, 1 h | Potency, µM (series often up to 57.5 µM), without a hit: at the highest dose activity change, negative = inhibition, most hits filed as inhibitors | hit rate 40% among 150 | AID 2559;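 active means compounds giving a full or partial concentration-response curve, as inhibitors or activators; inconclusive means weak, top-dose-only or unclear curve responses; inactive means no response at any tested dose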
* marks the source's active call; other numbers are inactive results; ? = inconclusive; nt = not tested or not shown; [ ] = dose if it differs, or a comment. Unless noted, the call rests on the fitted dose curve; in most records, active means well fitted curve in the direction sought with a large enough effect; inconclusive means small, poorly fitted or top-dose-only effect, or another doubt; inactive means no such curve, though single readings can be large; an effect the other way counts as inactive or inconclusive.

SMILES | LmPK inhibitor | AmpC no deterg | AMA1-RON2 inh | FBPA Giardia inh | AmpC inh detg | LmPK confirm
CC(C)(C)NC(=O)C(c1ccncc1)N(C(=O)Cn1nnc(-c2ccc(F)cc2)n1)c1ccccc1 (configuration not stated) | 8.9µM* | -19% | 9% | -27% | -9% | -6%
CC(=O)Oc1ccc(-c2nc(-c3cccnc3)no2)cc1 | 5µM* | -13% | -2% | 1% | ? | 5.8µM*
Cc1cc(C)cc(-n2c(SCC(=O)N3CCCCCC3)nc3c([nH]c4ccccc43)c2=O)c1 | nt | nt | nt | nt | 9% | nt
O=C(NCC1CCCO1)C1CCN(S(=O)(=O)c2cccc3cccnc23)CC1 (configuration not stated) | 0% | 3.2µM* | 12% | 20% | -1% | nt
O=C(Nc1ccc(N2CCOCC2)cc1)c1cn2ccccc2n1 | 2.8µM* | -2% | -17% | 9% | -7% | 16µM*
COc1ccc(CCn2c(SCC(=O)Nc3cc(C)on3)nc3ccsc3c2=O)cc1OC | 4% | 0.32µM* | -17% | -1% | -1% | nt
Cc1ccc(C)c(OC2=NS(=O)(=O)c3ccccc32)c1 | 10µM* | -16% | -6% | 3% | -5% | ?
COc1ccc(N(Cc2cccs2)C(=O)c2ccco2)cc1 | nt | nt | nt | nt | 17% | nt
O=C(/C=C/Nc1ccccc1Br)c1ccccn1 | 5µM* | nt | -1% | 4% | -7% | 21µM*
O=C(NCC1CCCN1S(=O)(=O)c1cccs1)C(=O)Nc1ccc(F)cc1 (configuration not stated) | nt | 28µM* | 10% | nt | ? | nt
Cc1ccc(S(=O)(=O)N2CCN(Cc3ccccc3C(F)(F)F)CC2)cc1 | -8% | -22% | -2% | ? | -5% | 4%
O=C(CSc1nncn2c1cc1occc12)Nc1ccccc1C(F)(F)F | nt | nt | nt | nt | -2% | nt
O=C(Nc1ccc2c(c1)OCCO2)c1ccccn1 | 5µM* | -14% | 14% | -3% | 2% | 18µM*
COc1ccc(-c2noc(-c3cccnc3N3CCN(c4ccc(OC)cc4)CC3)n2)cc1 | nt | nt | nt | nt | -2% | nt
COc1cccc(NC(=O)CSc2nc3ccccc3cc2Cc2ccccc2)c1 | 1% | -28% | -3% | 2% | -5% | 3%
Cc1cnccc1CN(C)Cc1cn(C)nc1-c1ccc(Oc2ccccc2)cc1 | -2% | 171% | -16% | -10% | -4% | -9%
COc1cc(Cl)ccc1OC1(C)CCN(Cc2cccc(OC)c2OC)C1 (configuration not stated) | nt | nt | -18% | nt | nt | nt
CCOc1ccc(OCC(=O)Nc2nccs2)cc1 | 10µM* | -21% | 25% | 0% | 7% | 13µM*
CCc1c2c(nc3ccc4c(c13)OCCO4)-c1nc3ccccc3c(=O)n1C2 | nt | nt | nt | -6% | nt | nt
COc1ccc(-c2n[nH]c(=S)n2Cc2ccccc2)cc1OC | ? | -13% | 84% | 29% | -5% | nt
Cc1ccc(C)c(CSc2nc3ccncc3n2CC(=O)Nc2ccc(C)c(C)c2)c1 | -2% | ? | nt | 1% | ? | nt
CCN(c1ccccc1)S(=O)(=O)c1ccc(C(=O)Nc2nnc(COC)o2)cc1 | -1% | -27% | -3% | ? | 0% | nt
Cc1ccccc1N=CC1=C(O)c2ccccc2C1=O | 4µM* | -15% | -19% | -12% | 0% | 15µM*
CCOC(=O)Cc1csc(NC(=S)NC(=O)c2ccc([N+](=O)[O-])cc2)n1 | 7.1µM* | -55% | 33% | ? | ? | ?
O=C(Nc1nc2ccccc2[nH]1)c1ccccc1F | 3.2µM* | -22% | 63% | -11% | ? | 6.5µM*
SMILES | LmPK inhibitor | AmpC no deterg | AMA1-RON2 inh | FBPA Giardia inh | AmpC inh detg | LmPK confirm
CN1CCN(CC(=O)Nc2ccccc2C(F)(F)F)CC1 | -2% | -4% | ? | ? | -15% | nt
COn1c(SCc2ccc(Cl)cc2)nc2ccccc2c1=O | 8% | 12% | 19% | 1% | 0% | 2%
COC(=O)c1ccc(Nc2nc(C)cc(C)n2)cc1 | -5% | -32% | -13% | 4% | ? | -5%
Cc1ccc(C(=O)Nc2ccccc2C(=O)O)cc1S(=O)(=O)Nc1ccc(Br)cc1 | nt | nt | -6% | nt | nt | nt
CN(Cc1cn(C)nc1-c1cccc(Cl)c1)CC1CCCCO1 (configuration not stated) | 8% | 0% | -13% | 1% | -7% | -2%
O=c1c2ccccc2[nH]c(=S)n1CCN1CCCC1 | 2% | -21% | 1% | -8% | 1% | nt
O=C(NCCC(F)(F)F)C1Cc2c(-c3ccc(Cl)cc3)ccnc2O1 (configuration not stated) | nt | nt | 0% | nt | nt | nt
C[C@]12CC(=CO)C(=O)C[C@@H]1CC[C@@H]1[C@@H]2CC[C@@]2(C)[C@H]1CC[C@]2(C)O | 6% | -26% | nt | -22% | 50µM* | nt
Nc1c(C(=O)NC2CC2)sc2nc3c(c(-c4ccco4)c12)CC/C3=C/c1ccco1 | -1% | -29% | -38%[2.32 µM] | 5.6µM* | -10% | nt
CCOc1ccc(NC(=O)Nc2ccccc2C(N)=O)cc1 | 3.2µM* | -12% | -11% | 2% | 2% | 10µM*
O=S(=O)(N/N=C/c1ccc(N2CCOCC2)cc1)c1ccc(Br)cc1 | 7% | 11µM* | -1% | 3% | ? | nt
CC(C)(C)OC(=O)N[C@@H](Cc1ccccc1)c1nnc(S(=O)(=O)Cc2ccccc2)o1 | 11% | ? | nt | 0% | 18µM* | nt
Fc1ccc(-n2c(-c3ccc4ccccc4n3)n[nH]c2=S)cc1Cl | 8% | -28% | 163% | -6% | -10% | nt
Cc1nc(N/N=C/c2ccccn2)sc1C | 10µM* | -6% | 3% | -22% | -2% | 18µM*
CCOc1cccc2cc(-c3nc4sc5c(c4c(=O)[nH]3)CCC(C)C5)c(=O)oc12 (configuration not stated) | nt | nt | nt | nt | 17% | nt
O=CN/C=C/c1cc(O)ccc1O | 4.5µM* | -35% | ? | ? | 4% | ?
C=CCn1c(O)c(CN2CCOCC2)c(C)c(C#N)c1=O | -1% | -19% | 15% | 14µM* | ? | nt
C[C@@H]1CN([C@H](C)CO)C(=O)CCCn2cc(nn2)CO[C@H]1CN(C)C(=O)Nc1ccccc1C(F)(F)F | nt | nt | 4% | nt | nt | nt
CCSc1nnc([C@H](Cc2ccccc2)NC(=O)OC(C)(C)C)o1 | 1% | 3% | 12% | 2% | 1% | nt
COc1ccc(C(=O)Nc2cccc(OC)c2)cc1 | ? | -22% | 8% | -16% | 0% | ?
O=C1C(c2cc(=O)c3ccccc3[nH]2)=C(O)c2ccccc21 | 4µM* | -18% | -18% | ? | -2% | ?
COc1ccc(/C=N/NC(=O)c2cc(O)c(O)c(O)c2)cc1Cn1cc([N+](=O)[O-])cn1 | 1% | -27% | ? | ? | 9% | nt
Cc1[nH]c2ccccc2c1/C=N/NC(N)=S | 1% | -26% | 69% | -29% | 4% | nt
CCOc1ccc(/C=N/NC(=O)COc2ccccc2-c2ccccc2)cc1 | 4% | -45% | 3% | 0% | -11% | 1%

Compound activity as filed in PubChem BioAssay.
